Assay outcomes as filed in PubChem.
Sampled rows, rich in hits. Any-hit rate of the full collection: about 3.6%.
PHOSPHO1 inh: blocks human PHOSPHO1 phosphatase activity | Q8TCT1 | recombinant PHOSPHO1, absorbance phosphatase assay | inhibition, % at 13.3 µM | 290,000 tested, 1.1% active | AID 1565; in the data active = inhibition above about 60%
Target sequence (Q8TCT1 whole entry, looked up): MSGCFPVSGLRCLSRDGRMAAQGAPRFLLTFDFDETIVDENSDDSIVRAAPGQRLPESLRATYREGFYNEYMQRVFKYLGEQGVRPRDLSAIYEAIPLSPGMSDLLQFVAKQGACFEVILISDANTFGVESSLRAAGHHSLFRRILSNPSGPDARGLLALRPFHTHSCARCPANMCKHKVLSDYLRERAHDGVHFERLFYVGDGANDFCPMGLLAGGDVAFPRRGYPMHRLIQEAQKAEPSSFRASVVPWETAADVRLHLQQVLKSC
esBAF inh: blocks esBAF chromatin remodeling in mouse ES cells; Bmi1-luciferase knock-in reporter, 24 h; 100% = twice the neutral-well signal; reporter increase, % at 12.5 µM; 350,000 tested, 2% active; AID 602393; in the data active = activation above about 40%; inconclusive = no clear call, values can overlap the other calls;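 also: 0% = median of the plate's neutral control wells and 100% = double that signal; a rise in the Bmi1 reporter signal indicates esBAF inhibition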
A3G deaminase: blocks human APOBEC3G single-stranded DNA deamination | 330,000 tested, 0.28% active | Q9HC16 | inhibition, % at 20 µM | recombinant A3G, ssDNA deamination FAM/TAMRA fluorescence;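 active = inhibition of at least 40% at 20 µM, with no more than 30% in the related APOBEC3A deaminase screen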;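 also: plate controls were DMSO wells with A3G for no effect and wells lacking A3G enzyme for full effect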
MITF TRPM1 HTS: activators of MITF-driven TRPM1 promoter activity in SK-MEL-5 cells; SK-MEL-5 TRPM1-promoter luciferase, 24 h; % of positive control, neutral wells = 0; activation, % at 12.5 µM; 300,000 tested, 0.75% active;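 active = mean activation of at least 80% with every replicate also reaching 80%; inconclusive = mean reaches 80% but some replicate falls short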;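 also: 0% = neutral control wells and 100% = parthenolide positive control wells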
Wnt bcat act: Wnt/beta-catenin pathway activation; Wnt/beta-catenin reporter cell assay, activator, plate reader; activation, % at 9.35 µM; 300,000 tested, 1.2% active; in the data active = activation above about 30%, passing the limit was not always enough; inconclusive = no clear call, values can overlap the other calls;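 also: 0% = neutral control wells and 100% = positive control wells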
A3A deaminase: human APOBEC3A DNA deaminase inhibition; 330,000 tested, 0.41% active; inhibition, % at 20 µM; P31941; recombinant A3A, FAM/TAMRA ssDNA deamination fluorescence; AID 493011;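 active = at least 40% inhibition at 20 µM here, with at most 30% in a related deaminase screen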;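 also: plate controls were A3A with DMSO for no effect and wells lacking A3A enzyme for full effect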
Target sequence (P31941 whole entry, looked up): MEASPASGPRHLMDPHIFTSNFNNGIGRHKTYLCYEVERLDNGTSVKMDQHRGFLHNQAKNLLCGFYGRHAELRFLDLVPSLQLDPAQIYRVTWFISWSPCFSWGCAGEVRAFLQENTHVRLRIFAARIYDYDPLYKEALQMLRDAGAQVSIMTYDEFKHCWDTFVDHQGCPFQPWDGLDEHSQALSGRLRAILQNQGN
esBAF Ring1 qPCR: esBAF inhibition confirmed by Ring1 de-repression; shares compounds with esBAF inh; mouse ESC E14, Ring1 mRNA RT-qPCR fold change; fold change at 33 µM; 550 tested, under 10 active; AID 743176;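 active = Ring1 gene expression raised more than 2-fold over untreated cells in both replicates at either tested dose; inconclusive = only one replicate above 2-fold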;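 also: Ring1 transcript normalised to actin housekeeping signal by TaqMan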
Fgf4 repress: esBAF inhibition confirmed by Fgf4 repression | Fgf4 expression fold change at 33 µM | shares compounds with esBAF inh | 550 tested, 4% active | mouse ESC E14, Fgf4 mRNA qPCR fold change; stronger effect = lower value;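 active = Fgf4 expression under 0.8 fold of control in both repeat measurements at one or both tested doses; inconclusive = under 0.8 fold in just a single repeat measurement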;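 also: Fgf4 transcript normalised to actin in duplex TaqMan qPCR; cells exposed to compound for 24 h before lysis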
Bmi1 derepress: confirmation of esBAF inhibitors: Bmi1 de-repression in mouse ESCs; shares compounds with esBAF inh; mouse ESE14 ES cells, Bmi1 mRNA qPCR fold; stronger effect = higher value; fold change at 33 µM; 550 tested, under 10 active; AID 743180;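 active = Bmi1 expression fold change above 6 at either tested concentration, seen in replicate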;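 also: higher fold means more Bmi1 de-repression and stronger esBAF inhibition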
A549 tox SP: kills or reduces viability of A549 cells | shares compounds with esBAF inh | A549 cytotoxicity, plate reader | cell viability change % (negative = cytotoxic), % at 25 µM, hits read low | 550 tested, under 10 active | AID 743188; call rule not given here
HepG2 cytotox SP: cytotoxicity in HepG2 cells | shares compounds with esBAF inh | plate reader; stronger effect = lower value | activity change, negative = inhibition, % at 25 µM | 550 tested, 4% active; in the data active = activity change below about -50%
HEK293 tox SP: cytotoxicity in HEK293 cells | plate reader | 550 tested, 3% active | activity change, negative = inhibition, % at 25 µM, hits read low | AID 743190 | shares compounds with esBAF inh; in the data active = activity change below about -38%, passing the limit was not always enough
An asterisk follows results filed as active.

How did Clc1cccc2sc(N3CCCCC3)nc12 do in these assays?
PHOSPHO1 inh: -7; esBAF inh: 61*; A3G deaminase: -3; A3A deaminase: -1; esBAF Ring1 qPCR: 1.2; Fgf4 repress: 0.93; Bmi1 derepress: 1.8; A549 tox SP: -1; HepG2 cytotox SP: -1; HEK293 tox SP: -3

Results for Clc1ccc(C=NN2CCCCCC2)cc1 ?
esBAF inh: 82*; MITF TRPM1 HTS: 69; Wnt bcat act: inconclusive; esBAF Ring1 qPCR: 1.3; Fgf4 repress: 1.1; Bmi1 derepress: 1.7; A549 tox SP: -9; HepG2 cytotox SP: -14; HEK293 tox SP: -5

What do the screens show for `CCC(=O)c1ccc(N2CCC(C)CC2)c(F)c1`?
PHOSPHO1 inh: 1; esBAF inh: 71*; A3G deaminase: -1; MITF TRPM1 HTS: 71; Wnt bcat act: 8; A3A deaminase: -2; esBAF Ring1 qPCR: 1.4; Fgf4 repress: 0.9; Bmi1 derepress: 1.7; A549 tox SP: 1; HepG2 cytotox SP: -17; HEK293 tox SP: 2

What do the screens show for `CO[C@H]1CN(C)C(=O)c2ccc(NC(=O)C3CC3)cc2OC[C@H](C)N(C(=O)C2CCOCC2)C[C@H]1C`?
esBAF inh: -3

How did CC(=O)c1sc(Nc2ccc(Oc3ccccc3)cc2)nc1C do in these assays?
esBAF inh: 77*; Wnt bcat act: 6; esBAF Ring1 qPCR: 1.2; Fgf4 repress: 1; Bmi1 derepress: 1.8; A549 tox SP: -12; HepG2 cytotox SP: -13; HEK293 tox SP: -38

How did Cc1cccc(OCCNc2cc(N3CCN(C)CC3)ccc2[N+](=O)[O-])c1 do in these assays?
PHOSPHO1 inh: -1; A3G deaminase: -4; MITF TRPM1 HTS: 6; A3A deaminase: -2

What do the screens show for `COc1ccc(-n2nc(C(=O)NCC(=O)N3CCN(c4ccccc4F)CC3)c3ccccc3c2=O)cc1`?
PHOSPHO1 inh: 23; esBAF inh: 40; A3G deaminase: -3; MITF TRPM1 HTS: inconclusive; Wnt bcat act: 15; A3A deaminase: -1; esBAF Ring1 qPCR: 1.2; Fgf4 repress: inconclusive; Bmi1 derepress: 1.6; A549 tox SP: -6; HepG2 cytotox SP: -66*; HEK293 tox SP: -10

Results for N#Cc1ccc(C=NN2CCCCCC2)cc1 ?
esBAF inh: 69*; MITF TRPM1 HTS: 53; Wnt bcat act: 48*; esBAF Ring1 qPCR: 1.3; Fgf4 repress: inconclusive; Bmi1 derepress: 1.6; A549 tox SP: -8; HepG2 cytotox SP: -7; HEK293 tox SP: -14

How did CN(Cc1nccs1)C(=O)c1ccc2nc(Cc3ccccc3F)oc2c1 do in these assays?
PHOSPHO1 inh: 20; esBAF inh: 67*; A3G deaminase: -1; MITF TRPM1 HTS: 113*; Wnt bcat act: 26; A3A deaminase: -2; esBAF Ring1 qPCR: 1.2; Fgf4 repress: 0.94; Bmi1 derepress: 1.4; A549 tox SP: -6; HepG2 cytotox SP: -18; HEK293 tox SP: -12

How did C=CCNc1nc(-c2ccc(O)c(C(N)=O)c2)cs1 do in these assays?
PHOSPHO1 inh: 44; esBAF inh: 59*; A3G deaminase: -5; MITF TRPM1 HTS: 55; Wnt bcat act: -3; A3A deaminase: -8; esBAF Ring1 qPCR: 1.2; Fgf4 repress: 1; Bmi1 derepress: 1.3; A549 tox SP: -7; HepG2 cytotox SP: -36; HEK293 tox SP: -6

Results for Cc1csc(Nc2nc(N)c(C(=O)Nc3ccccc3)o2)n1 ?
PHOSPHO1 inh: 24; esBAF inh: 52*; A3G deaminase: -8; MITF TRPM1 HTS: 93*; Wnt bcat act: 17; A3A deaminase: -5; esBAF Ring1 qPCR: 1.5; Fgf4 repress: 0.95; Bmi1 derepress: 1.8; A549 tox SP: 5; HepG2 cytotox SP: 13; HEK293 tox SP: -8

Results for CC(C)NC(=O)Nc1ccc2c(c1)C(=O)N([C@@H](C)CO)C[C@@H](C)[C@H](CN(C)Cc1ccc(Oc3ccccc3)cc1)O2 ?
esBAF inh: 2

Results for N/C(=N\OC(=O)C1CCCCC1)c1ccc(Cl)cc1 ?
PHOSPHO1 inh: 8; esBAF inh: 65*; A3G deaminase: 6; MITF TRPM1 HTS: 41; Wnt bcat act: 5; A3A deaminase: 0; esBAF Ring1 qPCR: 0.97; Fgf4 repress: 1; Bmi1 derepress: 1.6; A549 tox SP: -10; HepG2 cytotox SP: -25; HEK293 tox SP: -7

How did O=C(/C=N/NC(=O)c1ccc(Cl)cc1Cl)c1ccccc1 do in these assays?
PHOSPHO1 inh: 34; esBAF inh: 59*; A3G deaminase: -7; MITF TRPM1 HTS: 43; Wnt bcat act: 49*; A3A deaminase: -3; esBAF Ring1 qPCR: 1.4; Fgf4 repress: 1.1; Bmi1 derepress: 1.5; A549 tox SP: -3; HepG2 cytotox SP: -28; HEK293 tox SP: -6

What do the screens show for `CCc1c(C(=O)OCc2ccccc2)[nH]c(C)c1C`?
PHOSPHO1 inh: 39; esBAF inh: 53*; A3G deaminase: -9; MITF TRPM1 HTS: 59; Wnt bcat act: 0; A3A deaminase: -5; esBAF Ring1 qPCR: 1; Fgf4 repress: 0.89; Bmi1 derepress: 2.2; A549 tox SP: -5; HepG2 cytotox SP: -25; HEK293 tox SP: -6

How did O=c1c2ccccc2oc2cc(-c3ccc4cc[nH]c4c3)ccc12 do in these assays?
esBAF inh: 71*; A3G deaminase: -6; MITF TRPM1 HTS: 129*; Wnt bcat act: 38*; A3A deaminase: 1; esBAF Ring1 qPCR: 1.3; Fgf4 repress: 0.92; Bmi1 derepress: 1.6; A549 tox SP: -3; HepG2 cytotox SP: 0; HEK293 tox SP: 9

What do the screens show for `COc1ccc(NC(=O)Nc2ccc3c(c2)CC(=O)N([C@@H](C)CO)C[C@@H](C)[C@@H](CN(C)Cc2ccc(C(=O)Nc4ccccc4N)cc2)O3)cc1`?
esBAF inh: -8

How did COc1ccc(NC(=O)CCN2CCN(S(=O)(=O)c3ccc(C(C)C)cc3)CC2)cc1 do in these assays?
PHOSPHO1 inh: 7; esBAF inh: -3; A3G deaminase: 10; MITF TRPM1 HTS: -9; Wnt bcat act: 0; A3A deaminase: 5

Results for C[C@H]1CCCCO[C@H](CN(C)C(=O)Nc2ccc(F)cc2)[C@@H](C)CN([C@@H](C)CO)C(=O)c2cc(NS(=O)(=O)c3ccccc3)ccc2O1 ?
esBAF inh: 0
